Shown is part of a subset that was picked to be rich in hits.
BL2 CD40 inh – inhibitors of CD40-induced NF-kB signaling, primary screen, BL2 cells, luciferase reporter, single point; CD40L-induced, 4 h; inhibition, % at 10 µM; 83,000 tested, 0.94% active; AID 1053188, 2014;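 active = mean inhibition of at least 50% with a set share of replicates also reaching that level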;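 note: 0% = neutral control wells and 100% = IKK inhibitor VII at 50 µM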
* = called active by the depositor; + = active, no number; ! = not confirmed by another sample; [ ] = remark or other dose.

SMILES	BL2 CD40 inh
COc1ccc2c3c(n(C)c2c1)[C@H](CO)N(C(C)=O)CC31CCN(C(=O)Nc2ccccc2F)CC1	12[25 µM]
C[C@@H]1CN([C@@H](C)CO)C(=O)c2c(c3ccccc3n2C)-c2ccccc2CO[C@@H]1CN(C)C(=O)[C@H](C)c1ccccc1	2
CCCNC(=O)N1CC2(C1)CN(C(=O)Nc1ccc(F)cc1)[C@@H](CO)c1[nH]c3cc(OC)ccc3c12	-10[25 µM]
O=C(Nc1ccc(F)cc1)N1C[C@@H]2N[C@H](C1)C2c1ccc(-c2ccccc2F)cc1 (stereo partly drawn)	-4
O=C1C=CC2C3C(=O)N(c4ccccc4)C(=O)C3C1N2Cc1ccccc1 (stereo not drawn)	100*
COc1cccc(S(=O)(=O)N2C[C@@H]3N[C@H](C2)C3c2ccc(/C=C/c3ccccc3)cc2)c1 (stereo partly drawn)	46*!
CCSc1ccc(-c2cc(NC=O)c3ncc(-c4cccc(C(=O)N(C)C)c4)n3c2)cc1	51*
N#Cc1ccc(-c2ccc(C3[C@@H]4CN(C(=O)C5CCC5)C[C@H]3N4)cc2)cc1 (stereo partly drawn)	44
c1ccc(-c2noc(-c3ccc4ccccc4c3)n2)nc1	105*
CC(=O)N(C)C[C@H]1Oc2ccc(NS(C)(=O)=O)cc2C(=O)N(C)C[C@H]1C	-18
Cc1ccccc1S(=O)(=O)N1CCCCN2[C@H](CO)[C@H](c3ccc(C#CCN(C)C)cc3)[C@@H]2C1	-11[25 µM]
Cc1ccc(N2CC(C(=O)Nc3nccs3)CC2=O)cc1Cl (stereo not drawn)	61*
CO[C@@H]1CC[C@@H]2CCOc3ccc(C#N)cc3C(=O)N(C)C[C@@H](c3ccccc3)CC(=O)N(C)C[C@@H]1O2	1[25 µM]
NCc1c(O)ccc2ccccc12	-3
CC(C)OCCCNC(=O)CNC(=O)c1ccc(Cl)c(Cl)c1	27*
COc1ccc2c3c(n(C)c2c1)[C@@H](CO)N(Cc1nccs1)CC31CCN(CC2CCCC2)CC1	5[25 µM]
C(=NN=C1c2ccccc2-c2ccccc21)c1c[nH]c2ccccc12	-58
COc1ccc2c3c([nH]c2c1)[C@@H](CO)N(S(C)(=O)=O)CC31CN(C(=O)Cc2cccnc2)C1	-19[25 µM]
COC(=O)c1cc(=O)c2ccc(OC)cc2o1	-4
Cn1cnc(S(=O)(=O)N2[C@@H]3CNC[C@H]2C3c2ccc(-c3ccccc3)cc2)c1 (stereo partly drawn)	-7
COC(=O)c1ccccc1NC(=O)C(CCS(C)(=O)=O)NC(C)=O (stereo not drawn)	7
CCCC(=O)Nc1ccc2c(c1)C(=O)N(C)[C@@H]1CC[C@@H](CC(=O)NCc3cccc(F)c3)O[C@@H]1CO2	0[25 µM]
CN1CCN(C(=O)C[C@@H]2CC[C@H]3[C@@H](COC[C@@H](O)CN3C(=O)Nc3ccc4c(c3)OCO4)O2)CC1	+[25 µM]
COCC#Cc1ccc([C@H]2[C@H]3CN(C(=O)C4CCCC4)CC(=O)N3[C@H]2CO)cc1	-3
Cc1cccc(-c2nc3cc(NC(=O)C4CCCO4)ccc3o2)c1 (stereo not drawn)	54*
SMILES	BL2 CD40 inh
O=C(C[C@H]1C[C@@H]2c3cc(NC(=O)Nc4ccccc4F)ccc3O[C@@H]2[C@H](CO)O1)NC1CCCCC1	-22[25 µM]
O=C(Nc1ccc(F)cc1)N1C[C@@H]2[C@H](c3ccccc31)[C@H](CO)N2C(=O)c1ccc(F)cc1	-9
Cn1cccc1/C=N/NC(N)=S	4
CCCC(=O)N1CCC2(CC1)CN(C(C)=O)[C@H](CO)c1c2c2ccc(OC)cc2n1C	-2[25 µM]
CCC(=O)N1CC[C@H]2[C@@H]1c1cc(-c3cccc(OC)c3)ccc1N(C)[C@H]2CO	-35[25 µM]
O=C(N1CCOCC1)N1CCN(S(=O)(=O)c2ccc(Cl)cc2)C1	6
Cc1cc(C(=O)CSc2nnc(N)s2)c(C)n1Cc1ccco1	-25
CC1(C(=O)Nc2ccccc2Br)CCN1C(=O)Cc1ccc(Cl)cc1Cl (stereo not drawn)	1
O=C(Nc1ccc(F)cc1)N1CCCCN2[C@@H](CO)[C@@H](c3ccc(C#Cc4ccccc4)cc3)[C@@H]2C1	63*
Cc1cc(-c2nc3ccccc3o2)c2ccccc2n1	-29
Cc1ccccc1S(=O)(=O)N1[C@H](C#N)[C@H](c2ccc(C#CC3CCCC3)cc2)[C@H]1CO	40*
O=C(Nc1ccc(Cl)c(S(=O)(=O)N2CCOCC2)c1)c1cn2ccccc2n1	6
O=[N+]([O-])c1cccc2cnccc12	11
CC(=O)Nc1cccc2c1O[C@H](CN(C)S(C)(=O)=O)[C@@H](C)CN(C)C2=O	8
C[C@H]1CN([C@@H](C)CO)C(=O)c2cc(NC(=O)CCN3CCOCC3)ccc2O[C@H]1CN(C)S(=O)(=O)c1cccs1	-2[25 µM]
COC(=O)C[C@@H]1C[C@@H]2c3cc(NS(C)(=O)=O)ccc3O[C@@H]2[C@H](CO)O1	2[25 µM]
N#C[C@@H]1[C@@H](c2ccc(C#CC3CCCC3)cc2)[C@H](CO)N1C(=O)c1cccc(F)c1	-5
Cn1nc(-c2ccccn2)nc2c(=O)n(C)c(=O)nc1-2	101*
COc1ccc2c3c([nH]c2c1)[C@H](CO)N(S(=O)(=O)c1ccc(C)cc1)CC31CCN(Cc2nccs2)CC1	16[25 µM]
C[C@@H]1CN(C)C(=O)c2cc(N)ccc2O[C@H]1CN(C)C(=O)OC(C)(C)C	0
COc1ccc(S(=O)(=O)N(C)C[C@@H]2OCc3ccccc3-c3c(n(C)c4ccccc34)C(=O)N([C@@H](C)CO)C[C@H]2C)cc1	14
Cc1ccc(S(=O)(=O)Nc2ccc3c(c2)CC(=O)N([C@H](C)CO)C[C@H](C)[C@@H](CN(C)S(=O)(=O)c2ccccc2)O3)cc1	5[25 µM]
Cc1ccccc1S(=O)(=O)N(C)C[C@H]1OCc2ccccc2-c2c(n(C)c3ccccc23)C(=O)N([C@@H](C)CO)C[C@@H]1C	4
C[C@H]1CN([C@@H](C)CO)C(=O)c2ccccc2-c2ccccc2CO[C@@H]1CN(C)C(=O)c1cc(Cl)cc(Cl)c1	15[25 µM]
CO[C@H]1CN(C)C(=O)c2ccc(NC(=O)C3CCCCC3)cc2OC[C@@H](C)N(C)C[C@@H]1C	4
SMILES	BL2 CD40 inh
COc1ccc(S(=O)(=O)N(C)C[C@@H]2OCc3ccccc3-c3ccccc3C(=O)N([C@H](C)CO)C[C@H]2C)cc1	-1
O=C(Cc1ccccn1)N1CC(=O)N2[C@H](CO)[C@H](c3ccc(C#CC4CCCC4)cc3)[C@H]2C1	4
C[C@@H]1CCCCO[C@H](CN(C)C(=O)CCCN(C)C)[C@H](C)CN([C@@H](C)CO)C(=O)c2cc(NC(=O)Nc3ccc4c(c3)OCO4)ccc2O1	-18[25 µM]
Cn1c(SCc2nc3ccccc3n2CCO)nc2ccccc21	9
COc1ccc(OCc2cccc(C(=O)Nc3cc(C)on3)c2)cc1	4
N#C[C@@H]1[C@H](c2ccccc2-c2ccccc2F)[C@H](CO)N1C(=O)C1CCOCC1	-2[25 µM]
COc1ccc(NC(=O)c2ccccc2NC(=O)c2ccco2)cc1	-8
COc1ccccc1C(=O)Nc1ccc2c(c1)C(=O)N(C)[C@H]1CC[C@H](CC(=O)Nc3cccc(C(C)C)c3)O[C@@H]1CO2	57*[25 µM]
O=C(O)C1CCCCN1S(=O)(=O)c1ccc2ccccc2c1 (stereo not drawn)	4
O=C(c1ccc(F)cc1)N1CC(=O)N2[C@@H](CO)[C@H](c3ccc(C#CCC4CCCC4)cc3)[C@@H]2C1	22[25 µM]
CN1CCN(Cc2nc3c(c(=O)n(C)c(=O)n3C)n2CCCc2ccccc2)CC1	3
CC(=O)N1[C@@H]2CN(CC3CC3)C[C@H]1C2c1ccc(Br)cc1 (stereo partly drawn)	0
O=C(NCc1ccccc1)[C@H]1[C@H](CO)[C@H]2Cn3c(cccc3=O)[C@@H]1N2C(=O)Cc1ccccn1	-5[25 µM]
c1ccc(CN=C2NN=C(c3cc4ccccc4o3)CS2)cc1	-12
COc1ccc(OCC(=O)OCC(=O)NCc2ccco2)cc1	9
CC=Cc1ccc2n(c1=O)C[C@@H]1N[C@H]2[C@H](C(=O)NC2CCCCC2)[C@H]1CO (mixture of isomers)	-2
